KinaseGlo FLuc = Kinase-Glo luciferase inhibition (counter-screen); actives 0.28% (n = 200,000); AID 1379; Kinase-Glo luciferase, ATP luminescence, 8 min; Potency, µM (titrated, usually from 38.3 µM), without a hit: at the highest dose activity change, negative = inhibition, most hits filed as inhibitors; also: % is scaled to controls: 0 for no effect and ±100 for the full control effect; nearly all actives have a fitted effect of over 60% in size
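Recombinant Kinase-Glo luciferase, 10 uM ATP (linear range), luciferin; imidazole pH 7.2 / KCl / MgCl2 / Tween / BSA buffer; 8 min RT; luminescence.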
NPC1 promoter act = activates the NPC1 promoter; Potency, µM (series often up to 9.22 µM), inactives show at the highest dose activation, actives largely listed as activators; AID 485313; Huh7 NPC1 promoter luciferase reporter, 24 h; actives 2.4% (n = 320,000); also: % of control where 0% means no effect; nearly all actives have a fitted effect of over 60% in size
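In 1536-well qHTS, Huh7 cells harboring an NPC1 promoter–luciferase construct received compound for 24 h; activation was quantified by luminescence following luciferase reagent addition.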
Rab9 promoter act = activators of Rab9 promoter | Huh7 Rab9 promoter-luciferase reporter, luminescence, 24 h | Potency, µM (highest dose often 9.22 µM), for inactives: top-dose activation, negative = inhibition, actives largely listed as activators | AID 485297 | actives 2.8% (n = 320,000); also: % of control where 0% means no effect; nearly all actives have a fitted effect of over 60% in size
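Cells were plated at 1500 per well in reduced-serum medium with 10% FBS and left 2 h. Compound in DMSO was then added for 24 h at 37 °C. Reporter signal was read by luminescence after 10 min with luciferase detection reagent.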
SMN2 splice up = increases expression of the SMN2 splice variant; HEK293 SMN2-luciferase splicing reporter, luminescence, 30-36 h; Potency, µM (doses to about 46.1 µM), for the others: at the top dose activity change, positive = activation, most hits filed as activators; actives 2.8% (n = 210,000); AID 1458; also: % of control where 0% means no effect; nearly all actives have a fitted effect of over 55% in size
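HEK293 cells carry an SMN2 minigene-luciferase reporter in which exon 7 inclusion puts luciferase in frame. Cells were seeded at 2000 cells/well, attached for 10-12 hours, then exposed to compounds for 30-36 hours at 37C before ONE-Glo luminescence.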
FLuc modulator = inhibits or activates purified firefly luciferase, miR-21 counter-screen. actives 6.9% (n = 360,000). purified FLuc, Km substrates, luminescence inhibition. Potency, µM (titrated, usually from 57.5 µM), for the others: at the highest dose activity change, negative = inhibition, usual class: inhibitors. P08659. AID 588342;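 also: plate controls were vehicle for no effect and reference inhibitor for full effect; nearly all actives have a fitted effect of over 55% in size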
Target sequence (P08659 whole entry, looked up): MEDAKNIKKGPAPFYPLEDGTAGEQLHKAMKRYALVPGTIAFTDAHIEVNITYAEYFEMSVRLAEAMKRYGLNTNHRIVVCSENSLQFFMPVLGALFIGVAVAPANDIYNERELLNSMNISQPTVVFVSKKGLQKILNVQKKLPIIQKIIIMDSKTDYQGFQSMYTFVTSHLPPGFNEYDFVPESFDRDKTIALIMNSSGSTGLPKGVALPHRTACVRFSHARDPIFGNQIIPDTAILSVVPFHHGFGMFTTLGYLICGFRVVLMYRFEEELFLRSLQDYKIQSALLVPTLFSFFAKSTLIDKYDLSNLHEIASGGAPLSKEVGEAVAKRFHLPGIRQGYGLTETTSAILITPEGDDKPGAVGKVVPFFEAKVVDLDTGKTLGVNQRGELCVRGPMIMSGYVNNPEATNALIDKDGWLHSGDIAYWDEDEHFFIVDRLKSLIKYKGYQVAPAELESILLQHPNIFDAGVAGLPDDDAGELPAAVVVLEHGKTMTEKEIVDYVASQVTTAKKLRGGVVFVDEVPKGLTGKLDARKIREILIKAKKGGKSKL
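Purified P. pyralis luciferase, 10 nM final, with Km-level 10 uM D-luciferin and 10 uM ATP in 50 mM Tris acetate pH 7.5, 10 mM Mg acetate, 0.01% Tween-20, 0.05% BSA; 6-point qHTS titration about 60 µM downward; luminescence read.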
ELG1 genotox = induces genotoxicity in HEK293T cells with luciferase-tagged ELG1; HEK293T ELG1-luciferase reporter, luminescence, 16 h; Potency, µM (series often up to 46 µM), for inactives: at the highest dose activity change, positive = activation, most hits filed as activators; actives 1.3% (n = 330,000); also: % of control where 0% means no effect; nearly all actives have a fitted effect of over 60% in size
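Reporter readout depends on ELG1 protein level, which increases with genetic stress. After 16 hr compound exposure at 37 °C, luciferase activity was quantified using ONE-Glo.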
* marks the source's active call; other numbers are inactive results; [ ] = remark or other dose. A selection: hits, their analogues and other compounds. The true share with any hit is near 7.3%. Calls follow the shape of the dose curve; as a rule, active = well fitted curve in the direction sought with a large enough effect; inconclusive = small, poorly fitted or top-dose-only effect, or another doubt; inactive = no such curve, though single readings can be large; an effect the other way counts as inactive or inconclusive. Potency is read from the fitted curve at half-maximal effect.

`O=C(Nc1ccc(Br)cc1)c1ccc2c(c1)OCO2` gave NPC1 promoter act 1µM*, Rab9 promoter act 0.71µM*, FLuc modulator 2.1µM* and ELG1 genotox 8.2µM*.
Screening C(=N\Nc1nc2ccccc2[nH]1)/c1ccccc1 returned KinaseGlo FLuc -7%, NPC1 promoter act inconclusive, Rab9 promoter act inconclusive, SMN2 splice up 13µM*, FLuc modulator 11µM* and ELG1 genotox inconclusive.
Screening O=C(Cn1nnc(-c2ccc3c(c2)OCO3)n1)Nc1ccccc1C(=O)O returned NPC1 promoter act inconclusive, Rab9 promoter act 27%, FLuc modulator 15µM* and ELG1 genotox inconclusive.
Screening O=C(Nc1cc(-c2ccccc2)[nH]n1)c1ccccc1F returned NPC1 promoter act 1.8µM*, Rab9 promoter act 1.4µM*, FLuc modulator 8.5µM* and ELG1 genotox inconclusive.
CCOc1ccc2cc(-c3nnc(Nc4ccccc4F)s3)c(=O)oc2c1 was read as SMN2 splice up 6% and FLuc modulator -7%.
`Cc1nn(-c2ccccc2)c(Cl)c1/C=N/Nc1nc2ccccc2[nH]1` gave NPC1 promoter act 0.56µM*, Rab9 promoter act 0.45µM*, FLuc modulator 0.48µM* and ELG1 genotox 2.6µM*.
`Cn1c(/N=C/c2c[nH]c3ccccc23)nc2ccccc21` gave NPC1 promoter act 0%, Rab9 promoter act 5%, FLuc modulator 0.13µM* and ELG1 genotox -2%.
`[O-]/[N+](=C\c1ccncc1)c1ccc(Br)cc1` gave KinaseGlo FLuc -3%, NPC1 promoter act inconclusive, Rab9 promoter act inconclusive, FLuc modulator 8.5µM* and ELG1 genotox inconclusive.
`COc1ccccc1CNC(=O)CSc1nc2nc(C)c(Cc3ccccc3Cl)c(C)n2n1` gave SMN2 splice up -5% and FLuc modulator -16%.
O=C(NCCc1ccccc1)C(=O)NC1CCCCC1 was read as KinaseGlo FLuc -2%, NPC1 promoter act 3.5µM*, Rab9 promoter act 3.2µM*, SMN2 splice up 58%, FLuc modulator -1%[2.3 µM] and ELG1 genotox 11%.
Screening Cc1ccc(N(CC(=O)Nc2ccc(Br)cc2)S(=O)(=O)c2cccs2)cc1 returned SMN2 splice up 1% and FLuc modulator -2%.
`Cc1c(C(=O)Nc2ccc(C(C)C)cc2)sc2nc3n(c(=O)c12)CCC3` gave FLuc modulator -11%.
Screening CSc1nc(N)c2ncn([C@@H]3O[C@H](COP(=O)(O)OP(=O)(O)O)C(O)[C@H]3O)c2n1 (some centres not stated) returned NPC1 promoter act 7%[46.1 µM] and Rab9 promoter act -4%[46.1 µM].
`O=[N+]([O-])c1ccc(-c2ncc(-c3ccc(Br)cc3)o2)cc1` gave NPC1 promoter act inconclusive, Rab9 promoter act inconclusive, FLuc modulator inconclusive and ELG1 genotox 13%.
Cc1ccccc1NC(=O)NCCc1nc2ccccc2[nH]1 was read as KinaseGlo FLuc 2%, NPC1 promoter act -5%, Rab9 promoter act 4%, SMN2 splice up inconclusive, FLuc modulator -2% and ELG1 genotox 1%.
`COc1ccccc1CC(=O)NCc1csc(-c2cccs2)n1` gave NPC1 promoter act inconclusive, Rab9 promoter act inconclusive, FLuc modulator 17µM* and ELG1 genotox 16%.
`CCOC(=O)Cc1c(C)nc2c(-c3cccc(Br)c3)c[nH]n2c1=O` gave KinaseGlo FLuc -2%, NPC1 promoter act 2%, Rab9 promoter act 1%, SMN2 splice up -88%, FLuc modulator 21µM* and ELG1 genotox -11%.
O=C(O)c1cccc(N/N=C/c2cc(Br)cc(Br)c2O)c1 was read as KinaseGlo FLuc -3%, NPC1 promoter act inconclusive, Rab9 promoter act 2.8µM*, SMN2 splice up 4%[1.84 µM], FLuc modulator 24µM* and ELG1 genotox inconclusive.
`O=C(C#Cc1ccccc1)Nc1ccccc1F` gave NPC1 promoter act inconclusive, Rab9 promoter act inconclusive, FLuc modulator 1.9µM* and ELG1 genotox 17%.
`CCOc1ccc(CCNC(=O)Cc2ccc(NC(=O)C3=C(C)OCCS3)cc2)cc1` gave NPC1 promoter act inconclusive, Rab9 promoter act inconclusive, FLuc modulator 4.3µM* and ELG1 genotox 7%.
Screening NC(=O)c1ccccc1NC(=O)/C=C/c1ccccc1 returned KinaseGlo FLuc inconclusive, NPC1 promoter act inconclusive, Rab9 promoter act 1.8µM*, SMN2 splice up inconclusive, FLuc modulator 6µM* and ELG1 genotox inconclusive.
For COc1ccccc1/C=C/C=N/Nc1cccc(C(=O)O)c1 the results were NPC1 promoter act 0.11µM*, Rab9 promoter act 0.13µM*, FLuc modulator 0.54µM* and ELG1 genotox 0.65µM*.
Screening COC(=O)c1ccc2c(c1)C(C)(C)C(/C=C/c1ccc(O)cc1)=[N+]2C returned KinaseGlo FLuc inconclusive, NPC1 promoter act -37%, Rab9 promoter act -36%, SMN2 splice up -93%, FLuc modulator 13µM* and ELG1 genotox inconclusive.
Nc1ccc(Cc2ccc(N)c(O)c2)cc1O was read as KinaseGlo FLuc -3%, NPC1 promoter act 0%, Rab9 promoter act inconclusive, SMN2 splice up 5%, FLuc modulator 19µM* and ELG1 genotox -13%.
For COC(=O)c1ccc(NC(=O)CN2C(=O)CC(c3ccccc3)Sc3ccccc32)cc1 (configuration not stated) the results were SMN2 splice up -2% and FLuc modulator inconclusive.
For CCOC(=O)C1(C)C=C(Nc2ccc(C(N)=O)cc2)C(=O)N1c1ccccc1 (configuration not stated) the results were SMN2 splice up 17% and FLuc modulator 0%.
For Cc1oc(-c2ccccc2)cc1C(=O)Nc1cccc(/C=C\C(=O)O)c1 the results were NPC1 promoter act -4%, Rab9 promoter act 1%, FLuc modulator 15µM* and ELG1 genotox -1%.
COC(=O)c1sc(N2C(=O)c3oc4ccccc4c(=O)c3C2c2ccc(O)cc2)nc1C (configuration not stated) was read as SMN2 splice up -6% and FLuc modulator -6%.
`COC(=O)c1ccc2c(=O)n(CCc3ccc(S(N)(=O)=O)cc3)c(SCC(=O)C(C)(C)C)nc2c1` gave FLuc modulator -3%.
`O=C(/C=C/c1cccs1)N1CCc2ccccc21` gave KinaseGlo FLuc inconclusive, NPC1 promoter act 4µM*, Rab9 promoter act 4µM*, SMN2 splice up 2.8µM*, FLuc modulator 0.48µM* and ELG1 genotox 1.8µM*.

Screens deposited in PubChem BioAssay by National Center for Advancing Translational Sciences (NCATS).
